Shown is part of a subset that was picked to be rich in hits.
Pf Dd2 inh: Plasmodium falciparum Dd2 growth inhibition; P. falciparum Dd2 growth, SYBR Green, 72 h; Potency, µM (highest dose often 28.9 µM), actives largely listed as inhibitors; actives 4.3% (n = 120,000); AID 1347417; active = well fitted inhibition curve with a large enough effect; note: nearly all actives have a fitted effect of over 65% in size
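Infected erythrocytes (Dd2, 0.3% parasitemia, 2.5% hematocrit final) are added to compound in RPMI-1640/Albumax II medium, grown 72 h at 37C in low oxygen, then lysed with saponin/Triton-X containing SYBR Green and read by fluorescence.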
A number is an active result; i = inactive; [ ] = remark or other dose.

SMILES	Pf Dd2 inh
CC(=O)N1CCCN(C(=O)CC(c2cccc(O)c2)c2cccc(Cl)c2)CC1 (centres undefined)	i
COc1ccc(-c2cc(C[C@H]3CNCC[C@H]3CC(=O)O)no2)cc1	i
Cn1ccnc1-c1nccn1CC(CO)Cc1ccsc1 (centres undefined)	i
Clc1ccc(CN2CCN(c3ncnc4sc5c(c34)CCCC5)CC2)cc1Cl	i
O=C(c1ccc(C(F)(F)F)cc1)N1CCCC2(C1)C(=NC1CCCCC1)NC(=O)N2c1cccnc1 (centres undefined)	i
Cc1cccc(NC(=O)Cn2ccn3nc4c(c3c2=O)CCCC4)c1	i
O=C1NC2(CCN(C(=O)c3cccnc3)C2)N=C1c1cccnc1 (centres undefined)	i
Cc1cccc(C(=O)N2CCc3cc(CNC(=O)c4ccnn4C)ccc32)c1	i
Cc1cccc(CN2CCc3c(n(Cc4cccnc4)n(CCc4ccccc4)c3=O)C2)n1	i
CCCn1nccc1S(=O)(=O)N1CCc2nc(-c3ccccc3)[nH]c2C1	i
CN1CCN(c2ncnc3sc4c(c23)CCN(Cc2ccco2)C4)CC1	11µM
Cc1ccc2c(c1)C(C[C@H]1CN(C(=O)CC(C)(C)C)CC[C@H]1CC(=O)O)=NCC2	i
COc1cccc(CC(=O)N2CCCC3(C2)NC(=O)N(Cc2cc(C)ccc2C)C3=O)c1 (centres undefined)	i
CN1C(=O)CO[C@H](c2ccc(NC(=O)c3cccnc3)cc2)[C@H]1CO	i
CN(C)C(=O)N1CCCC(CCc2ccccc2C(F)(F)F)C1 (centres undefined)	i
CCOC(=O)c1[nH]c(=O)[nH]c1C1CC(=O)Nc2c1cnn2C(CC)CC (centres undefined)	i
CC(C)NC(=O)N1CC(C(=O)NCc2ccc3c(c2)OCO3)CC(c2ccccc2)C1 (centres undefined)	i
Cc1nn(Cc2ccccc2)c(C)c1[C@@H]1C=C[C@@H](NC(=O)CSCC(=O)O)C1	i
O=C(CCCc1nc(-c2ccccc2)no1)Nc1cc(C(F)(F)F)cc(C(F)(F)F)c1	i
O=C(Nc1cccc(-c2ccc(F)cc2)c1)C1CCCN1C(=O)c1ccncc1 (centres undefined)	i
O=C1OCC2(CCN([S+](=O)([O-])c3ccccc3)C2)N1CCN1CCOCC1 (centres undefined)	i
Cc1ccc(C(=O)N2CCCC(n3cc(-c4nc(C(C)C)no4)nn3)C2)cc1 (centres undefined)	i
COc1ccc(C2C=C(c3ccccc3)Nc3nc(NC(=O)c4ccc(C)cc4)nn32)cc1 (centres undefined)	13µM
O=C(COc1ccc(F)cc1)N1CCCC(n2cc(-c3nc(C4CC4)no3)nn2)C1 (centres undefined)	i
CCOc1ccc(NC(=O)N2CCc3cc(OC)c(OC)cc3C2CNC(C)=O)cc1 (centres undefined)	i
SMILES	Pf Dd2 inh
Cc1n[nH]c(C)c1C(N)C(=O)N1CCCN(CCCN2CCCC2)CC1 (centres undefined)	i
O=C(O)CCCNC(=O)Cn1nc2c(cc1=O)CCCCC2	i
CNC(=O)[C@@H]1C[C@@H](n2cc(CNC(=O)Nc3ccc(C)c(Cl)c3)nn2)CN1	i
COc1ccc(CN2CCC3(CC2)C(=NC2CCCC2)NC(=O)N3c2cc(F)cc(F)c2)cc1	i
COc1ccc(C(=O)N2CCC(c3n[nH]c(=O)n3-c3ccc(C)cc3)CC2)c(OC)n1	i
CC(C)Oc1ccc(CN2CCC(CO)(CN3CCCC3)CC2)cc1Cl	13µM
Cc1ccc(-n2ncc(C(=O)Nc3ccc4c(c3)OCCO4)c2C2CCN(C(=O)OC(C)(C)C)CC2)cc1	i
CN(C)c1ccc(CN2CCC[C@H]2c2nc(-c3ccnc(N4CCC(C(N)=O)CC4)c3)no2)cc1	i
Cc1ccc(-c2onc(C)c2C)cc1S(=O)(=O)N1CCCCC1	i
NC(=O)C1CCN(C(=O)C[C@@H]2CCNC[C@@H]2Cc2cc(COc3ccccc3)on2)CC1	i
Cc1ccsc1C(=O)NC1CCN(C(=O)N2CC3CC(C2)[C@H]2CCCC(=O)N2C3)CC1 (some centres undefined)	i
CCCN1CCCC12Cc1ccccc1CN(C(=O)C(C)C)C2 (centres undefined)	8.91µM
COc1nc2nc(CCc3ccccc3)n(C)c2cc1-c1ccncc1	i
Oc1ccccc1Nc1nc(-c2ccccc2)c2cc(Cl)ccc2n1	5µM
Cc1nc(-c2ccc(OC3CCN(C(=O)c4cc(C)n(C)n4)C3)cc2)no1 (centres undefined)	i[5.79 µM]
COc1ccc(-c2nc(C3CC3)nc3c2CCN(Cc2cncs2)CC3)cc1	10µM
CCCN(Cc1ccc(S(=O)(=O)NC)cc1)Cc1ccccc1OC	i
CCN1C(=O)c2ccccc2Sc2ccc(NC(=O)Nc3cc(C)cc(C)c3)cc21	i
c1ccc(CC2=NOC3(CCN(C4CCCCC4)CC3)C2)cc1	10µM
CCS(=O)(=O)N1CCCCCCN(C)C(=O)CC1	i
NCCn1cc(C(=O)NC2CCCN(c3cnccn3)C2)nn1 (centres undefined)	i
COc1ccccc1C1C=C(c2ccc(F)cc2)Nc2nc(-c3ccc(Cl)cc3)nn21 (centres undefined)	11µM
COCCNC(=O)c1coc(CN2CCN(C/C=C/c3ccccc3)CC2)n1	i
COc1cc(NC(=O)CSc2c3c(nc4ccccc24)CCC3)cc(OC)c1OC	i
CC(C)CNC(=O)c1csc(-c2cccc(OC(C)C)c2)n1	i
SMILES	Pf Dd2 inh
O=C(NCCC1CCN(C(=O)Nc2ccc(F)cc2F)CC1)c1cccc(F)c1	i
COCCN1CCC(CN(Cc2ccncc2)C(=O)c2ccc(=O)n(C)n2)CC1	i
COc1ccc(-c2nc(C)nc3c2CCN(CC2CCCCC2)CC3)cc1	i
COCCCNC(=O)c1c(OCC2CC2)cc(=O)n2c1CCOCC2	i
O=C(OCc1ccccc1)N1CCCC2(C1)C(=NC1CCCC1)NC(=O)N2c1cc(F)cc(F)c1 (centres undefined)	i
CCOCCCNC(=O)C(c1ccccc1)N1Cc2ccccc2C1=O (centres undefined)	i
COc1ccc(CN2CCOC[C@H]2c2ncc(-c3ccc(C)cc3)[nH]2)cc1	i
CCN(Cc1cccc2cnccc12)CC1CCCN(CCc2cccc(F)c2)C1 (centres undefined)	2.2µM
Cc1ccc(CNC(=O)c2nnn(CC(=O)Nc3cc(C)ccc3C)c2N)cc1	i
Cc1cc(CN2CCC(CO)(CN3CCCC3)CC2)ccc1F	i
COc1ccc(OC)c2nc(-c3cccc(Cl)c3)c(CN3CCC(O)CC3)cc12	i
CCc1ccccc1Nc1nn2c(=O)c3ccc(C(=O)NCc4ccccc4Cl)cc3nc2s1	11.2µM
CN(C(=O)Cc1c[nH]c2ccccc12)C1CCc2nn(CC3CC3)c(=O)n2CC1 (centres undefined)	i
O=C(Nc1ccc(Cl)cc1)N1CCC(N2CCCNC2=O)CC1	i
CCN(CC)Cc1cnc2c(C(=O)N3[C@H]4CCNC[C@@H]3CC4)cnn2c1	i
O=C(Nc1ccc(Cl)cc1Cl)c1ccn2cncc2c1	i
O=C(c1ccc2c(c1)OCO2)N1CCC2(CC(c3cccnc3)=NO2)C1 (centres undefined)	i
Nc1c(C(=O)NCc2ccc(Cl)cc2Cl)nnn1Cc1ccc(Br)cc1	i
COC(=O)c1ccc2c(=O)n(CCCCCC(=O)N3CCN(c4cc(Cl)ccc4C)CC3)c(=O)[nH]c2c1	10µM
CCC(=O)Nc1ccccc1-c1nc2ccccc2n(C(C)C(=O)Nc2ccc(OC)cc2)c1=O (centres undefined)	10µM
CCc1ccc(Cn2c(CNS(=O)(=O)c3ccc(C)c(C)c3)nc3cccnc32)cc1	i

Screening results deposited in PubChem BioAssay by National Center for Advancing Translational Sciences (NCATS).
